The results in this text go back to PubChem BioAssay (NCATS).

In assay [1] the target is Glutathione peroxidase 1 (Homo sapiens) (UniProt P07203). As to the kind of experiment: Primary qHTS Assay for Inhibitors of Recombinant Selenoprotein Glutathione Peroxidase 1 (GPX1) (AID 1845191). Also: nearly all actives have a fitted effect of over 65% in size. Also: potency is read from the fitted curve at half-maximal effect. As to activity, negative = inhibition: % is scaled to controls: 0 for no effect and ±100 for the full control effect. The following applies: recombinant GPX1, GR-coupled NADPH fluorescence, 15 min; series mostly up to 48.8 µM. Summed up:
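10 nM GPX1 + cpd, 30 min RT; start w/ 1 mM GSH, 0.5 mM cumene hydroperoxide, 0.5 mM NADPH, 100 nM GR, 0.01% BSA; buffer 50 mM Tris-HCl pH 7.5, 2 mM EDTA, 150 mM NaCl; Fl 340/450, 0 & 15 min.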
Background: In qHTS, concentration-response curves come from the screen itself.

For assay [2], the target named is Phospholipid hydroperoxide glutathione peroxidase GPX4 (Homo sapiens) (UniProt P36969). Put plainly: Primary qHTS Assay for Inhibitors of Recombinant Selenoprotein Glutathione Peroxidase 4 (GPX4) (AID 1845192). Also: nearly all actives have a fitted effect of over 65% in size. Also: potency is read from the fitted curve at half-maximal effect. As to activity change, negative = inhibition: % is scaled to controls: 0 for no effect and ±100 for the full control effect. The following applies: recombinant GPX4, GR-coupled NADPH fluorescence, 15 min; series mostly up to 50 µM. In a few lines:
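NADPH consumption, followed by fluorescence at 340/450 nm between 0 and 15 min, reports GPX4 activity via coupled glutathione reductase (100 nM). Enzyme 200 nM was pre-exposed to compound 30 min; 0.5 mM cumene hydroperoxide and 1 mM GSH served as substrates.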

The target of assay [3] is Luciferin 4-monooxygenase (Photinus pyralis) (UniProt P08659). As to the kind of experiment: Primary firefly luciferase (FLuc) qHTS assay for identification of artifact compounds. (AID 1845220). Also: nearly all actives have a fitted effect of over 60% in size.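 As to activity change, negative = inhibition: plate controls were DMSO vehicle for no effect and no enzyme for full effect.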 The following applies: purified firefly luciferase, luminescence, 5 min; series mostly up to 54.1 µM. Summed up:
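Cell-free, 1536-well qHTS. Buffer pH 7.6 with 0.01% Tween-20 and 0.05% BSA; 10 uM D-luciferin, 10 uM ATP; 10 nM P. pyralis luciferase; luminescence after 5 min.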

A number with no mark means an inactive call. Inconclusive results are not listed. Active and inactive are the calls of the source. Calls follow the shape of the dose curve; as a rule, active = well fitted inhibition curve with a large enough effect; inconclusive = small, poorly fitted or top-dose-only effect; inactive = flat fitted curve, though single readings scatter. Where a SMILES comes first, the peptide text is derived from it. The star is where a group is joined. AFC = O=c1cc(C(F)(F)F)c2ccc(N*)cc2o1

Phospholipid hydroperoxide glutathione peroxidase GPX4 (Homo sapiens), sequence (P36969 whole entry, looked up): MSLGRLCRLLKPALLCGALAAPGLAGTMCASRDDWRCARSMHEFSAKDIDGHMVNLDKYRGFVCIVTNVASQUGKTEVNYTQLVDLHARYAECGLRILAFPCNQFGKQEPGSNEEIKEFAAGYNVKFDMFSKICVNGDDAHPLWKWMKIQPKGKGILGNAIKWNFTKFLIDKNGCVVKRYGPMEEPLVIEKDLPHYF
Glutathione peroxidase 1 (Homo sapiens), sequence (P07203 whole entry, looked up): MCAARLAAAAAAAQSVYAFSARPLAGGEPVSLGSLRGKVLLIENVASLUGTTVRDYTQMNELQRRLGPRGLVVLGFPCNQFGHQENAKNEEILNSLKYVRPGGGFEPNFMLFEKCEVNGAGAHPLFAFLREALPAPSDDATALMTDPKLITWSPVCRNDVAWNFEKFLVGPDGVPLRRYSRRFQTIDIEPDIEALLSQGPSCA

In the case of `C=CC(C)(C)C1(CC2NC(=O)C3CCCN3C2=O)C(=O)Nc2cc3c(cc21)C=CC(C)(C)O3` (stereo not given), the Potency entry in assay [1], in assay [2] and in assay [3] was “inactive” in each case.
`C=C1CC[C@@H]2[C@](C)(CC[C@H](O)[C@@]2(C)CCC=C(C)C)[C@@H]1Cc1c[nH]c2ccccc12`: the Potency result in assay [1], in assay [2] and in assay [3] was “inactive” in each case.
Take `COc1ccc(C(OC2OC(CO)C(O)C(O)C2O)C(C)O)cc1` (stereo not given): the Potency entry in assay [1], in assay [2] and in assay [3] was “inactive” each time.
As to `CC(=O)NC(C(=O)OC1CCC(C)(C)C2CC=C3C(=O)OCC3(O)C12C)C(C)C` (stereo not given), the Potency entry in assay [1], in assay [2] and in assay [3] was “inactive” throughout.
In the case of `COC(=O)c1ccc(O[C@@H]2O[C@H](CO)[C@@H](O)[C@H](O)[C@H]2O)c(OC)c1`, the Potency result in assay [1], in assay [2] and in assay [3] was “inactive” throughout.
Take `C[C@@H]1O[C@@H](O[C@H]2[C@H](OC(=O)[C@]34CCC(C)(C)C[C@H]3C3=CCC5[C@@]6(C)C[C@H](O)[C@H](O[C@@H]7O[C@H](CO[C@@H]8OC[C@H](O)[C@H](O)[C@H]8O)[C@@H](O)[C@H](O)[C@H]7O)C(C)(C)C6CC[C@@]5(C)[C@]3(C)C[C@H]4O)OC[C@@H](O)[C@@H]2O)[C@H](O)[C@H](O[C@@H]2OC[C@](O)(CO)[C@H]2O)[C@H]1O[C@@H]1OC[C@H](O)[C@H](O[C@@H]2OC[C@@H](O)[C@H](O)[C@H]2O)[C@H]1O` (stereo not given in full): the outcome is “inactive [at 9.52 µM]” in assay [1] and “inactive [at 11.6 µM]” in assay [3]. Also, the activity change, negative = inhibition in assay [2] was -0.436% [at 9.73 µM].
For the compound `CC(=O)N[C@@H](CC(C)C)C(=O)N[C@@H](CCC(=O)O)C(=O)N[C@@H](CCC(=O)O)C(=O)N[C@@H](CC(=O)O)C(=O)Nc1ccc2c(C(F)(F)F)cc(=O)oc2c1` (Ac-LEED-{AFC}), the Potency was 22.7 µM (active) in assay [1] and 20.2 µM (active) in assay [2]. The Potency result in assay [3] is “inactive”.
The corresponding values for `CCC(C)/C=C(C)/C=C/C1=CC2=C(Cl)C(=O)C(C)(OC(C)=O)C(=O)C2=CN1CCCC(=O)O` (stereo not given) are “inactive”, “inactive” and “inactive”.
In the same order, the values of `CC(C)C1=CC2=CCC3[C@](C)(CCC[C@@]3(C)C(=O)O)C2CC1=O` (stereo not given in full) are “inactive”, “inactive” and “inactive”.
In the same order, the values of `Cc1cc(C)cc(NC(=O)Cc2ccc(OC(C)(C)C(=O)O)cc2)c1` are “inactive”, “inactive” and “inactive”.
Consider `COc1ccc2c(c1)O[C@H](O[C@@H]1O[C@H](CO)[C@@H](O)[C@H](O)[C@H]1O)C(=O)N2`, for which the Potency entry in assay [1], in assay [2] and in assay [3] was “inactive” each time.
With `COc1cc(C[C@H]2COC(=O)[C@@H]2Cc2ccc(O)c(OC)c2)ccc1O`, the Potency entry in assay [1], in assay [2] and in assay [3] was “inactive” in each case.
In the case of `O=C(/C=C/c1ccc(O)cc1)OCC1=CC2OC(=O)C3=CO[C@@H](O[C@@H]4O[C@H](CO)[C@@H](O)[C@H](O)[C@H]4O)[C@H]1[C@@H]32` (stereo not given in full), the Potency result in assay [1], in assay [2] and in assay [3] was “inactive” each time.
Regarding `C[C@H](NCc1ccc(OCc2ccccc2F)cc1)C(N)=O`, the Potency entry in assay [1], in assay [2] and in assay [3] was “inactive” each time.
With `O=C(/C=C/c1ccc(O)cc1)O[C@H]1[C@@H]2C=CO[C@@H](O[C@@H]3O[C@H](CO)[C@@H](O)[C@H](O)[C@H]3O)[C@@H]2[C@@]2(CO)O[C@@H]12`, the Potency result in assay [1], in assay [2] and in assay [3] was “inactive” each time.
With `CC(O)C(O)/C=C/C=C/C(=O)O[C@@H]1C=C2COC(=O)[C@]2(O)[C@@]2(C)CCCC(C)(C)C12` (stereo not given in full), the Potency result in assay [1], in assay [2] and in assay [3] was “inactive” throughout.
`CC(C)C1=CC2=CCC3[C@](C)(CCC[C@@]3(C)C(=O)O)C2CC1O` (stereo not given in full): the Potency result in assay [1], in assay [2] and in assay [3] was “inactive” each time.
For the compound `CC(C)CC(=O)n1cc(C(N)=O)c(=O)cc1C(O)c1ccccc1` (stereo not given), the Potency entry in assay [1], in assay [2] and in assay [3] was “inactive” in each case.
For `Cc1c(CN(C)C(=O)/C=C/c2cnc3c(c2)CCC(=O)N3)oc2ccccc12`, the Potency entry in assay [1], in assay [2] and in assay [3] was “inactive” throughout.
For `CC(=O)c1cnc2ccc(-c3cc(Cl)c(O)c(Cl)c3)nc2c1NC1CCC(CN(C)C)CC1` (stereo not given), the activity, negative = inhibition in assay [1] was 2.12% [at 9.52 µM]. The activity change, negative = inhibition is 17.1% [at 9.73 µM] in assay [2] and 2.41% [at 11.6 µM] in assay [3].
For `COc1c(OC2OC(CO)C(O)C(O)C2O)ccc(O)c1C(=O)OCc1ccccc1O[C@@H]1O[C@H](CO)[C@@H](O)[C@H](O)[C@H]1O` (stereo not given in full), the Potency result in assay [1], in assay [2] and in assay [3] was “inactive” each time.
Consider `C[C@@H]1O[C@@H](OC[C@H]2O[C@@H](OCC3CCC4CC3C4(C)C)[C@H](O)[C@@H](O)[C@@H]2O)[C@H](O)[C@H](O)[C@H]1O` (stereo not given in full), for which the Potency result in assay [1], in assay [2] and in assay [3] was “inactive” in each case.
Turning to `CCS(=O)(=O)N1CCC([C@@H](C)n2c(C)c(C(=O)NCc3c(OC)cc(C)[nH]c3=O)c3ccccc32)CC1`, the Potency entry in assay [1], in assay [2] and in assay [3] was “inactive” in each case.
Consider `C=C1C(=O)OC2CC(C)=C(C(C)CCCO[C@@H]3O[C@H](CO)[C@@H](O)[C@H](O)[C@H]3O)C(O)C12` (stereo not given in full), for which the Potency result in assay [1], in assay [2] and in assay [3] was “inactive” in each case.
As to `COc1cc2c(cc1O)C1(Cc3ccc4c(c3C1=O)OCO4)N(C)CC2` (stereo not given), the Potency result in assay [1], in assay [2] and in assay [3] was “inactive” in each case.
